Molecules are shown by their SMILES. Hit rate of the full screen: of about 52,000 compounds, about 4,300 (8.3%) were called active. Cut-off read from the data, not from the text of the source: active = survival mostly below about 52% (no sharp cut-off); inactive = mostly above about 56%. The full list was thinned out, with actives kept by preference.

The test system of this assay is DeltatarO mutant. The experiment in a line: S. aureus survival, RN4220 and DeltatarO strains – OD600, teichoic acid synthesis inhibitors, primary screen (AID 463173). To be noted: S. aureus RN4220 wild type/DeltatarO growth, OD600, 18 h, active compounds read low, screened at 18.75 µg/mL (by protocol).
As for `CCn1c2ccccc2c2cc(CN3CCN(Cc4ccccc4F)CC3)ccc21`, the survival was 7% (active).
The figure for `O=S1(=O)c2ccccc2-c2cc(Br)ccc21` is 79% (inactive).
The figure for `CC(=O)N1c2ccc(S(=O)(=O)NCC3CCC(C(=O)Nc4ccccc4C)CC3)cc2CC1C` (centres undefined) is 104% (inactive); for `CCCCCn1c(CCCNC(=O)c2cccc(C)c2)nc2ccccc21` it is 51% (inactive).
With `Cc1ccc(S(=O)(=O)c2nc(-c3cccs3)oc2SC(C)C)cc1`, the survival was 66% (inactive).
To `COc1cc(NC(=O)c2cc(-c3ccc(Cl)c(Cl)c3)on2)cc(OC)c1OC` belongs 111% (inactive); to `COc1ccc(/C=C/C(=O)Nc2nc3n(n2)C(c2ccccc2)C=C(c2ccccc2)N3)cc1` (centres undefined), 70% (inactive); to `Cc1ccc(-c2cc(N)n(Cc3cccc(Cl)c3)n2)cc1`, 55% (active).
Take `O=C(Cn1nc(-c2ccccc2)ccc1=O)NCC1COCCO1` (centres undefined): the survival is 92% (inactive).
The figure for `O=C(NCc1cccc(Br)c1)c1cccn1-c1nnc(N2CCCCC2)s1` is 78% (inactive).
The figure for `CCCCOc1ccc(C(=O)N(Cc2ccc(C(C)C)cc2)C2CCS(=O)(=O)C2)cc1` (centres undefined) is 22% (active).
For `CCOc1ccc(CN2C(=O)c3ccccc3C2C(=O)NCCc2ccc(OC)c(OC)c2)cc1` (centres undefined), the survival was 88% (inactive).
The figure for `COC(=O)c1ccc2c(=O)n(CCCCCC(=O)N3CCN(c4ccc(Cl)cc4)CC3)c(=O)[nH]c2c1` is 116% (inactive); for `CCOc1ccc(-n2c(=O)c3c(C)c(C(=O)N(C)C)sc3n(Cc3cc(C)ccc3C)c2=O)cc1` it is 0% (active).
To `Cc1ncc(CO)c2c1Oc1nc(-c3ccc(Cl)cc3)nc(SCC(=O)N3CCCCC3)c1C2` belongs 48% (active).
The figure for `CCOc1cccc2sc(N3CCN(C(=O)C(C)(C)C)CC3)nc12` is 77% (inactive); for `CCC(O)(CCN1CCCCC1)c1ccccc1` (centres undefined) it is 80% (inactive); for `Cc1ccccc1CSc1cn(CC(=O)N2CCCC2)c2ccccc12` it is 58% (inactive).
On to `O=C(CCc1cn(Cc2ccccc2Cl)c2ccccc12)NC1CCCCC1`, for which the survival is 71% (inactive).
For the compound `CCn1c2ccccc2c2cc(CN3CCN(Cc4ccccc4C)CC3)ccc21`, the survival was -3% (active).
The figure for `CCc1nn2c(-c3ccco3)ccnc2c1-c1ccccc1` is 84% (inactive).
To `CC(C)Cc1nn2c(=O)cc(COC(=O)c3cccc(NS(C)(=O)=O)c3)nc2s1` belongs 82% (inactive).
The figure for `COc1ccc(-c2nc(C(=O)Nc3cccc(C(C)=O)c3)nn2-c2ccc(Cl)cc2)cc1` is 99% (inactive); for `COc1ccc(CSC(=N)N)cc1Cl` it is 97% (inactive).
Take `COC(=O)c1ccccc1NC(=O)CCc1c(C)nc2cc(-c3ccc(Cl)cc3)nn2c1C`: the survival is 41% (active).
To `CCOC(=O)C1CCN(C(=O)c2ccc3c(c2)sc2nc(-c4ccc(C)cc4)cn23)CC1` belongs 98% (inactive); to `Cc1cccc(-c2nn3c(=O)cc(CN4CCN(C(=O)c5ccccc5Br)CC4)nc3s2)c1`, 100% (inactive); to `CC(C)Oc1cccc(C(=O)Nc2ccc3oc(-c4cccc(Cl)c4)nc3c2)c1`, 28% (active).
To `CCOc1ccc(C(=O)Oc2c(Sc3ccccc3)c(C)nn2C(C)(C)C)cc1OCC` belongs 57% (inactive); to `CCCS(=O)(=O)Nc1cc(-c2cn3cccc(C)c3n2)ccc1C`, 59% (inactive).
The figure for `O=C(CSc1nccn1Cc1ccccc1)NC1CCCC1` is 69% (inactive); for `Cc1c(C(=O)N2CCCCCC2)c(S(=O)(=O)Nc2ccc(OC(F)(F)F)cc2)c(C)n1C` it is 113% (inactive); for `COC(=O)c1cc2oc3ccccc3c2n1Cc1nc(-c2ccc(Cl)cc2)oc1C` it is 91% (inactive).
Regarding `COc1ccc2oc(=O)c(-c3cn4c(n3)sc3cc(F)ccc34)cc2c1`, the survival was 76% (inactive).
As to `COCCNC(=O)c1ccc(-n2c(-c3ccccc3)cc3c2CCCCC3)cc1`, the survival is 110% (inactive).
The figure for `CCOC(=O)c1cnc2c(OC)cccc2c1N1CCN(c2ccccc2F)CC1` is 1% (active); for `CCOc1cc(-c2ccc(OC(=O)c3ccc(OC)cc3)c(OC)c2)cc(=O)c2c(C)oc(C)c12` it is 41% (active).
For `Cc1cccc(NC(=O)C2CCN(S(=O)(=O)c3ccc(F)cc3)CC2)c1C`, the survival is 60% (inactive).
The figure for `CCOc1ccc(CCNC(=O)c2cc3c(=O)n(C)c4ccccc4c3s2)cc1OCC` is 56% (inactive).
To `COc1ccccc1-c1noc(-c2ccc(NC3CCCCC3)c([N+](=O)[O-])c2)n1` belongs 41% (active); to `COc1ccc(-c2noc(CCC(=O)NCc3ccc(C)cc3)n2)cc1`, 103% (inactive); to `COc1ccccc1CNC(=O)CCS(=O)(=O)c1ccc2c(c1)CC(C)N2C(=O)C1CC1` (centres undefined), 8% (active).
To `Cc1c(Cl)cccc1NC(=O)C(=O)NCCc1csc(-c2cccc(F)c2)n1` belongs 76% (inactive); to `COc1ccc(C2CC(=O)c3c([nH]c(C(=O)OCCOc4ccccc4)c3C)C2)cc1OC` (centres undefined), 99% (inactive); to `CCCCn1cc(S(=O)(=O)c2ccc(Cl)cc2)c(=O)c2cc(F)c(N3CCCC(C)C3)cc21` (centres undefined), 117% (inactive).
Turning to `COc1ccc(-c2cc3c(=O)n(CC(=O)Nc4ccccc4C(F)(F)F)ccn3n2)cc1OC`, the survival was 86% (inactive).
Take `O=C1NC2(CCCCC2)C(=O)N1c1ccc(Cl)cc1`: the survival is 109% (inactive).
To `CC1CCN(S(=O)(=O)c2ccc3c(c2)CCN3C(=O)Nc2ccc(Br)cc2)CC1` belongs 69% (inactive); to `CCC1CCCCN1C(=O)CSc1nc(-c2ccc(OC)cc2)cc(C(F)(F)F)n1` (centres undefined), 1% (active).
To `COc1ccc(Cl)cc1NC(=O)c1cc2c(s1)-c1ccccc1OC2` belongs 74% (inactive).
On to `Cn1c(=O)oc2cc(S(=O)(=O)N3CCCC(C(=O)NCc4ccc(F)cc4)C3)ccc21` (centres undefined), for which the survival was 131% (inactive).
On to `CC(C)CC(=O)Nc1nnc(S(=O)(=O)N2c3ccccc3CC2C)s1` (centres undefined), for which the survival was 75% (inactive).
On to `CC(C)c1cnc2c(c1SCC(=O)Nc1cccc(F)c1)c(=O)n(C)c(=O)n2C`, for which the survival was 81% (inactive).
The figure for `CC(C)c1ccc2oc(-c3ccc(NC(=O)c4cc5ccccc5o4)cc3)nc2c1` is 48% (inactive); for `COc1ccccc1OCCSc1nc2ccccc2n1CC(=O)N1CCOCC1` it is 94% (inactive).
To `O=C(CSc1nc2c([nH]c3ccccc32)c(=O)n1-c1ccc(F)cc1)Nc1ccc2c(c1)OCO2` belongs 58% (inactive); to `Cc1ccc(-n2ncc(C(=O)N3CCN(c4ccccn4)CC3)c2C2CCN(C(=O)OC(C)(C)C)CC2)cc1C`, 72% (inactive).
On to `CNc1oc(/C=C/c2cc(OC)c(OC)c(OC)c2)nc1C#N`, for which the survival is 69% (inactive).
As to `FC(F)(F)Oc1ccc2c(c1)NC(c1ccncc1)=NC(c1cccs1)=N2`, the survival is 91% (inactive).
The figure for `Cn1c(SCC(=O)N2c3ccccc3Sc3ccccc32)nnc1-c1ccco1` is 77% (inactive).
The figure for `Cc1csc2nc(COC(=O)c3ccc(NC(=O)C(C)Oc4ccccc4)cc3)cc(=O)n12` (centres undefined) is 134% (inactive).
Turning to `Cc1ccc(OC(C)C(=O)Nc2nonc2-c2ccc(Br)cc2)cc1C` (centres undefined), the survival was 66% (inactive).
The figure for `COc1cccc2c1cc1c(=O)n(CC(=O)N3CCN(c4ccc(F)cc4)CC3)nc(C)n12` is 87% (inactive); for `CC1CN(C(=O)Nc2ccc(C(=O)NCCc3ccccc3Cl)cc2)c2ccccc2S1` (centres undefined) it is 61% (inactive).
The figure for `Cc1cc(C)c(NC(=O)Cn2c(=O)n(CC(=O)NCc3ccccc3Cl)c(=O)c3sccc32)c(C)c1` is 171% (inactive); for `O=C(CCn1c(=O)c2cccn2c2ccc(F)cc21)NCCc1ccccc1Cl` it is 52% (inactive); for `COc1ccccc1N1CCN(C(=O)c2oc3ccccc3c2NC(=O)C(C)Oc2ccccc2)CC1` (centres undefined) it is 69% (inactive).
To `COc1cccc(CSc2nc3ccncc3n2CC(=O)Nc2ccc(OC)c(OC)c2OC)c1` belongs 98% (inactive).
For `Fc1cccc(Cl)c1CNCCSc1nnnn1-c1ccccc1`, the survival was 79% (inactive).
To `COc1ccc(N=Nc2c(N)n[nH]c2N)cc1` belongs 1% (active).
To `O=C1CN(C(=O)COc2ccc(Cl)cc2)C(c2ccccc2)c2cc(Br)ccc2N1` (centres undefined) belongs 60% (inactive); to `O=C(c1ccc(CS(=O)c2ccccc2Cl)o1)N1CCN(c2ccccc2F)CC1` (centres undefined), 84% (inactive); to `COc1ccc(C2CC3(CC(C)(C)NC(=O)N3)Oc3cc(O)ccc32)cc1` (centres undefined), 102% (inactive).
The figure for `CC1=Nc2cc(C(=O)NCCc3ccc(Cl)cc3)ccc2Sc2c(C)ccc(C)c21` is 74% (inactive); for `CCC(=O)C1=C(c2ccccc2)N(C(=O)CC)n2c(nnc2C2CCCCC2)S1` it is 55% (inactive); for `Fc1cccc(CSc2ccc(-c3cccs3)nn2)c1` it is 94% (inactive).
Take `COc1ccc(N2CCN(CCCNC(=O)C3COc4ccccc4C3)CC2)cc1` (centres undefined): the survival was 131% (inactive).
To `CC(=O)Nc1ccc(S(=O)(=O)N2CCN(Cc3ccccc3Cl)CC2)cc1` belongs 62% (active).
Turning to `N#Cc1c(-n2ncnc2-c2ccccc2Cl)sc2c1CCCCC2`, the survival is 26% (active).
The figure for `COC(=O)c1ccc(Cn2nnc3sc4c(c3c2=O)CCCC4)cc1` is 74% (inactive); for `Cc1cccc2c(=O)cc(CSc3ccccc3NC(=O)c3cccc(Br)c3)[nH]c12` it is 86% (inactive); for `COc1ccc(N2CCN(CCN3CCCCC3)CC2)cc1` it is 83% (inactive).
As for `COCCCNC(=O)CS(=O)Cc1nc(-c2cccc(C)c2)oc1C` (centres undefined), the survival is 90% (inactive).
To `N#CCNS(=O)(=O)c1ccccc1` belongs 97% (inactive); to `COc1cc2[nH]c(=O)n(Cc3ccc(C(=O)N4CCN(c5cc(Cl)ccc5C)CC4)cc3)c(=O)c2cc1OC`, 58% (inactive).
To `CCN(C(=O)Cn1nnc2sc3c(c2c1=O)CCC(C(C)(C)C)C3)c1cccc(C)c1` (centres undefined) belongs 78% (inactive); to `CCOC(=O)c1cnc2ccc(OC)cc2c1NCCc1ccccc1`, -2% (active); to `CCC(C)NC(=O)C1CCN(C(=O)c2cc3sccc3n2Cc2ccc(Cl)cc2)CC1` (centres undefined), 45% (active).
To `COc1ccc(Nc2nc3c(S(=O)(=O)c4ccccc4)nnn3c3ccc(Cl)cc23)cc1OC` belongs 117% (inactive); to `CCc1ccc2oc(C(=O)Nc3cc(C)ccc3C)cc(=O)c2c1`, 52% (inactive); to `Cc1cccc(NC(=O)c2cc3c(=O)n4cccc(C)c4nc3s2)c1C`, 65% (inactive).
For `COc1cc(-c2nc3cnccn3c2Nc2ccc(C(C)C)cc2)ccc1O`, the survival was 66% (inactive).
For the compound `C=CCn1c(SC(C)C)nc2sc3c(c2c1=O)CCCC3`, the survival is 71% (inactive).
Take `CCOc1ccc(C(=O)Nc2cccc(C(=O)OCc3cc(=O)n4nc(C5CC5)sc4n3)c2)cc1`: the survival is 83% (inactive).
The figure for `Cc1ccccc1NC(=O)c1c(C)oc2ccc(O)c(CN(C)Cc3ccccc3)c12` is 81% (inactive).
The figure for `COc1nnc(-c2ccc(N3CCCCC3)c(NC(=O)c3ccccc3)c2)c2ccccc12` is 0% (active).
The figure for `O=C(COc1ccccc1F)Nc1c(C(=O)Nc2cccc(F)c2)oc2ccccc12` is 75% (inactive); for `Cc1ccc(Cl)cc1NC(=O)c1cc(-c2ccc3c(c2)OCCO3)on1` it is 34% (active); for `O=S(=O)(Nc1cccc(-c2ccc(N3CCCCC3)nn2)c1)c1cccc(F)c1` it is 91% (inactive).

The values above are taken from PubChem BioAssay AID463173 (ICCB-Longwood Screening Facility, Harvard Medical School, 2010).
